According to PubChem BioAssay:
For some assays here: Measured potencies and affinities stand elsewhere. Active and inactive are the calls of the source. Unless noted, how the calls were made is not given here.

Legend:
[1] = antimalarial activity against Dd2 strain (AID 2302;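 active means growth inhibition above 50% at the single 2 µM test dose, taken to imply half-maximal potency below 2 µM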;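 further: 0% = DMSO untreated growth and 100% = chloroquine plus artemisinin killed control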); conditions: P. falciparum Dd2 in RBCs, LDH growth readout, 72 h; at 2 µM; stronger effect = higher value
[2] = HepG2 cytotoxicity, primary screen, cytotoxicity control for P. falciparum antimalarial project, cell-based, ATP luminescence (AID 2303;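 active means inhibition above 50%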;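 further: 0% = DMSO wells and 100% = digitonin-killed cells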); conditions: HepG2 viability, 24-48 h, at 10 µM, stronger effect = higher value
[3] = target: L-lactate dehydrogenase (Plasmodium falciparum (isolate CDC / Honduras)) (UniProt Q27743); test: PfLDH activity inhibition – cell lysate, 3D7 strain, counter-screen for P. falciparum growth inhibition project (AID 2304);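 further: 0% = vehicle and 100% = reference inhibitor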; conditions: P. falciparum 3D7 crude extract, LDH APAD/NBT absorbance; at 2 µM; stronger effect = higher value
[4] = inhibition of 3D7 malaria parasite growth – strain 3D7 (AID 2306);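 further: 0% = DMSO wells and 100% = chloroquine plus artemisinin control wells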; conditions: P. falciparum 3D7 erythrocytic growth, LDH absorbance, 72 h; at 2 µM; stronger effect = higher value
[5] = target: Calcium-dependent protein kinase 1 (Plasmodium falciparum (isolate 3D7)) (UniProt P62344); test: PfCDPK1 kinase inhibitors, biochemical, TCAMS library (AID 1159585; cut-off not given, nearly all actives have IC50 up to about 0.98 µM;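 further: inhibitors leave more ATP so luminescence rises with inhibition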); conditions: recombinant PfCDPK1, Kinase-Glo ATP depletion luminescence
[6] = target: Plasmodium falciparum protein kinase 6 (PK6, PF3D7_1337100) (UniProt Q8IDW1); test: PfPK6 kinase inhibitors, biochemical, TCAMS library (AID 1159586); conditions: recombinant PfPK6, Kinase-Glo ATP depletion luminescence
[7] = target: Protein kinase 7 (PK7), Plasmodium falciparum 3D7 (PF3D7_0213400) (UniProt Q7YTF7); test: inhibition of Plasmodium PK7 catalytic activity – biochemical, TCAMS antimalarial set, Kinase-Glo luminescence (AID 1159587); conditions: recombinant PfPK7, Kinase-Glo ATP depletion luminescence
[8] = target: Calcium-dependent protein kinase 4 (Plasmodium falciparum (isolate 3D7)) (UniProt Q8IBS5); test: PfCDPK4 kinase inhibitors, biochemical, TCAMS library (AID 1159588; cut-off not given, nearly all actives have IC50 up to about 0.91 µM); conditions: recombinant PfCDPK4, Kinase-Glo ATP depletion luminescence
Calcium-dependent protein kinase 4 (Plasmodium falciparum (isolate 3D7)), sequence (Q8IBS5 whole entry, looked up): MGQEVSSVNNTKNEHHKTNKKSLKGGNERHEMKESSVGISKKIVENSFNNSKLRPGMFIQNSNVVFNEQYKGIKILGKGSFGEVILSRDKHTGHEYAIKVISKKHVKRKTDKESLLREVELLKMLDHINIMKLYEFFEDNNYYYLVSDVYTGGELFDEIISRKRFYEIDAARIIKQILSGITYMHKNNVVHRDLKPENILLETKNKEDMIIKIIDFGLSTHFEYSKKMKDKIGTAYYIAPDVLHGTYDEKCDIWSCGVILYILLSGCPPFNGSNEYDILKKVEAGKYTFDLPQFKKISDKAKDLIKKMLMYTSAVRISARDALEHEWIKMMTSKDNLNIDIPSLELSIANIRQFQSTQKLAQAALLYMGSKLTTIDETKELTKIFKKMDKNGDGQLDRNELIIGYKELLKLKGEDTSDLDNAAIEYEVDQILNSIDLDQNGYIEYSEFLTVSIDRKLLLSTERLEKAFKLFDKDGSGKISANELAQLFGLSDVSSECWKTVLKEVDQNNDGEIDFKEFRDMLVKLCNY

Plasmodium falciparum protein kinase 6 (PK6, PF3D7_1337100), sequence (Q8IDW1 1-305): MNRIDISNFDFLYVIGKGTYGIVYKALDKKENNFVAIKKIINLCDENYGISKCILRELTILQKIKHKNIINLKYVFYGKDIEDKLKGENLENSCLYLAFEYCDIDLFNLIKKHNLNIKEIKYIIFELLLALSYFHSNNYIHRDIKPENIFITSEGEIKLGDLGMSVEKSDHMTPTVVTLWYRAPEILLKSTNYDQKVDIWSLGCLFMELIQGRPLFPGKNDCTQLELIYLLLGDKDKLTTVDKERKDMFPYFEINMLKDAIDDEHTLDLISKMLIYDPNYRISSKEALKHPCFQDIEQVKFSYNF
L-lactate dehydrogenase (Plasmodium falciparum (isolate CDC / Honduras)), sequence (Q27743 whole entry, looked up): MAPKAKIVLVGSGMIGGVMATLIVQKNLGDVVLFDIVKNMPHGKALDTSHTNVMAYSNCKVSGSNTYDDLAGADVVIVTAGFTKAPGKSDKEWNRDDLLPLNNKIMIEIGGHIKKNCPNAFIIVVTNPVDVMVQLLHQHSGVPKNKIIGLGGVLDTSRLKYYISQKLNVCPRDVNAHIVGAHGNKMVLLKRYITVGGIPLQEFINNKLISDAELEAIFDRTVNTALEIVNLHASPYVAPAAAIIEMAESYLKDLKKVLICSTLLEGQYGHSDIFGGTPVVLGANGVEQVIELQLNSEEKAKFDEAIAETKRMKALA
Calcium-dependent protein kinase 1 (Plasmodium falciparum (isolate 3D7)), sequence (P62344 whole entry, looked up): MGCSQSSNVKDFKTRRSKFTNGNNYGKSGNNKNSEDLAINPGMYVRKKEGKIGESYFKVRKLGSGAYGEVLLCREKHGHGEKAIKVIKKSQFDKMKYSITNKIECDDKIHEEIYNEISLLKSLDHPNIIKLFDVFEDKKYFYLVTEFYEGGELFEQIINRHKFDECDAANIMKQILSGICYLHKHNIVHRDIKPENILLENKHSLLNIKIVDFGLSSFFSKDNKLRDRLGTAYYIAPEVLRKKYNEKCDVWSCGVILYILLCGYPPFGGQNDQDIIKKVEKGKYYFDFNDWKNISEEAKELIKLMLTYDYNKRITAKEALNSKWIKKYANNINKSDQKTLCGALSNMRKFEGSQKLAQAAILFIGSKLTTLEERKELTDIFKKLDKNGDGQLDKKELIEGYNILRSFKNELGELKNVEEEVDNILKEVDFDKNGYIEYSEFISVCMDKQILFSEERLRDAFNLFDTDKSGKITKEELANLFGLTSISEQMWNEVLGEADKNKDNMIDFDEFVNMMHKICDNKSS
Protein kinase 7 (PK7), Plasmodium falciparum 3D7 (PF3D7_0213400), sequence (Q7YTF7 1-343): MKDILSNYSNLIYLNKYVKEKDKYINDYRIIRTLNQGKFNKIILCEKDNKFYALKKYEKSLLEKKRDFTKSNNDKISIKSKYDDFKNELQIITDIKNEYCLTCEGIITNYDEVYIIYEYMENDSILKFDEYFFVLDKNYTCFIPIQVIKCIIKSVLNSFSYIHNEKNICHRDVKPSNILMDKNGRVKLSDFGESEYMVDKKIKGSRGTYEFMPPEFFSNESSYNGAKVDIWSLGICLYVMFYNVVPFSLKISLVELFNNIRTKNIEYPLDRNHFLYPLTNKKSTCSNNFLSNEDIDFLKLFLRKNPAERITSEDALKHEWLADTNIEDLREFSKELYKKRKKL

COc1ccc(CNC(=O)C2Cc3ccccc3CN2Cc2ccc3ccccc3c2)cc1 (stereo not given)
active: growth inhibition [1] 84% | growth inhibition [4] 96%
inactive: inhibition [2] 15% | inhibition [3] -8% | outcome [5] | outcome [6] | outcome [7] | outcome [8]

COc1ccc(CCNc2nc(NCCc3cnc[nH]3)nc(NCc3cccc4ccccc34)n2)cc1OC
inactive: growth inhibition [1] 16% | inhibition [2] 2% | inhibition [3] 3% | outcome [5] | outcome [6] | outcome [7] | outcome [8]
active: growth inhibition [4] 98%

O=C(Nc1ccc(N2CCNCC2)nc1)c1oc(-c2ccccc2)nc1C(F)(F)F
inactive: inhibition [2] 7% | inhibition [3] 0% | outcome [5] | outcome [6] | outcome [7] | outcome [8]
active: growth inhibition [1] 62% | growth inhibition [4] 100%

COc1ccc(C(=O)CCC(=O)N(Cc2ccc(-c3ccc(CNCCc4ccccc4)cn3)cc2)C(C)CN(C)C)cc1F (stereo not given)
active: growth inhibition [1] 57% | growth inhibition [4] 98%
inactive: inhibition [2] 20% | inhibition [3] -4% | outcome [5] | outcome [6] | outcome [7] | outcome [8]

CCOC(=O)c1cc2c(CCN3C(=O)c4ccccc4C3=O)cn(C)c2cc1-c1ccncc1
inactive: inhibition [3] 2% | outcome [5] | outcome [6] | outcome [7] | outcome [8]
active: growth inhibition [1] 90% | inhibition [2] 99% | growth inhibition [4] 101%

Nc1nc(N)c2c(ccc3c2cnn3S(=O)(=O)N2CCCC2)n1
inactive: growth inhibition [1] 3% | inhibition [3] 2% | outcome [5] | outcome [6] | outcome [7] | outcome [8]
active: inhibition [2] 70% | growth inhibition [4] 93%

CCC[C@@H]1CCN[C@H]([C@H](O)c2ccnc3ccc(OC)cc23)C1
active: growth inhibition [1] 69% | growth inhibition [4] 99%
inactive: inhibition [2] -3% | inhibition [3] -1% | outcome [5] | outcome [6] | outcome [7] | outcome [8]

O=S(=O)(Nc1ccc(CCN2CCC(N3CCCCC3)CC2)cc1)c1ccc2ccccc2c1
inactive: inhibition [2] 44% | inhibition [3] -2% | outcome [5] | outcome [6] | outcome [7] | outcome [8]
active: growth inhibition [1] 80% | growth inhibition [4] 101%

COc1c(C2CCN(CCCCNC(=O)c3cc(-c4ccc(Cl)cc4)[nH]c3C)CC2)ccc2c1CCCC2
inactive: inhibition [3] -6% | outcome [5] | outcome [6] | outcome [7] | outcome [8]
active: growth inhibition [1] 91% | inhibition [2] 53% | growth inhibition [4] 100%

CC(Sc1n[nH]c(-c2cccs2)n1)C(=O)c1c[nH]c2ccccc12 (stereo not given)
inactive: inhibition [2] -8% | inhibition [3] 6% | outcome [5] | outcome [6] | outcome [7] | outcome [8]
active: growth inhibition [1] 58% | growth inhibition [4] 94%

Cc1cnc2ccc(NS(=O)(=O)c3ccc4c(Cl)cccc4c3)cc2c1N1CCNCC1
active: growth inhibition [4] 101%
inactive: growth inhibition [1] 3% | inhibition [2] 24% | inhibition [3] 1% | outcome [5] | outcome [6] | outcome [7] | outcome [8]

OCCN1CCN(Cc2cccc(-c3cccc(-c4nc5ccc(F)cc5[nH]4)c3)c2)CC1
inactive: inhibition [2] 41% | inhibition [3] -2% | outcome [5] | outcome [6] | outcome [7] | outcome [8]
active: growth inhibition [1] 99% | growth inhibition [4] 102%

Cc1ccc(C(O)CNc2ccnc(Nc3cccc(-c4csc(C)n4)c3)n2)cc1 (stereo not given)
active: growth inhibition [4] 92%
inactive: growth inhibition [1] 31% | inhibition [2] 17% | inhibition [3] -2% | outcome [5] | outcome [6] | outcome [7] | outcome [8]

COc1cccc(C(=O)[C@H]2C[C@@H]2CN(C)CCC(O)c2ccc(Cl)c(Cl)c2)c1 (stereo not given in full)
active: growth inhibition [1] 95% | growth inhibition [4] 99%
inactive: inhibition [2] 17% | inhibition [3] -2% | outcome [5] | outcome [6] | outcome [7] | outcome [8]

CN(C)c1ccc(-c2csc(C(=O)NC3CCCCN(CCC(C)(C)C)C3)c2)cc1 (stereo not given)
inactive: inhibition [2] 10% | inhibition [3] 4% | outcome [5] | outcome [6] | outcome [7] | outcome [8]
active: growth inhibition [1] 68% | growth inhibition [4] 91%

CC1CN(C(=O)c2sc3ccccc3c2Cl)CC(C)O1 (stereo not given)
inactive: inhibition [2] -5% | inhibition [3] 3% | outcome [5] | outcome [6] | outcome [7] | outcome [8]
active: growth inhibition [1] 98% | growth inhibition [4] 101%

O=[N+]([O-])c1cccc(S(=O)(=O)N2CCN(CC(O)COc3ccc(-c4ccccc4)cc3)CC2)c1 (stereo not given)
inactive: growth inhibition [1] 32% | inhibition [2] 11% | inhibition [3] 0% | outcome [5] | outcome [6] | outcome [7] | outcome [8]
active: growth inhibition [4] 94%

O=S(=O)(NC1CCN(c2ccnc3cc(Cl)ccc23)C1)c1cccc(F)c1 (stereo not given)
active: growth inhibition [1] 88% | growth inhibition [4] 98%
inactive: inhibition [2] 19% | inhibition [3] 5% | outcome [5] | outcome [6] | outcome [7] | outcome [8]

CN1CCCC1CCNC(=O)[C@H](CC1CCCCC1)NC(=O)c1ccc(O)c(-c2ccc(Cl)c(Cl)c2)c1 (stereo not given in full)
inactive: growth inhibition [1] 35% | inhibition [2] 0% | inhibition [3] 3% | outcome [5] | outcome [6] | outcome [7] | outcome [8]
active: growth inhibition [4] 98%

CN(C(=O)NCCc1ccccc1)C1CCN(CCCCCNC(=O)/C=C/c2ccc(Cl)c(Cl)c2)CC1
inactive: growth inhibition [1] 11% | inhibition [2] 43% | inhibition [3] -7% | outcome [5] | outcome [6] | outcome [7] | outcome [8]
active: growth inhibition [4] 93%

CN(CCN1CCCC1)c1nc2ccc(-n3cnc4cc(-c5ccc(Cl)cc5)sc4c3=O)cc2[nH]1
inactive: growth inhibition [1] 15% | inhibition [3] 3% | outcome [5] | outcome [6] | outcome [7] | outcome [8]
active: inhibition [2] 76% | growth inhibition [4] 93%

Cc1ccc2nc(C)cc(NN=Cc3ccc([N+](=O)[O-])o3)c2c1
active: growth inhibition [1] 99% | growth inhibition [4] 101%
inactive: inhibition [2] 15% | inhibition [3] -4% | outcome [5] | outcome [6] | outcome [7] | outcome [8]

O=C(Nc1cccc(Oc2ccccc2)c1)N[C@H]1CCN(Cc2ccc(OCCCN3CCCCC3)cc2)C1
inactive: inhibition [3] -2% | outcome [5] | outcome [6] | outcome [7] | outcome [8]
active: growth inhibition [1] 70% | inhibition [2] 94% | growth inhibition [4] 101%

CC1(C)CCCC(=Cc2ccc(Br)cc2)C1(O)Cn1ccnc1 (stereo not given)
inactive: inhibition [2] 7% | inhibition [3] 0% | outcome [5] | outcome [6] | outcome [7] | outcome [8]
active: growth inhibition [1] 69% | growth inhibition [4] 99%

COc1cccc2cc(C(=O)N[C@@H](CC(C)C)C(=O)N[C@H](/C=N/N3CCCC3=O)Cc3ccccc3)oc12
active: growth inhibition [1] 80% | growth inhibition [4] 96%
inactive: inhibition [2] 5% | inhibition [3] 5% | outcome [5] | outcome [6] | outcome [7] | outcome [8]

O=C(/C=C/c1ccc(Cl)c(Cl)c1)NCCCCCN1CCC(NC(=O)c2ccc3ccccc3c2)CC1
inactive: growth inhibition [1] 20% | inhibition [2] 8% | inhibition [3] -2% | outcome [5] | outcome [6] | outcome [7] | outcome [8]
active: growth inhibition [4] 87%

c1ccc(CCNCc2ccc(-c3cccc(-c4nc5ccccc5[nH]4)c3)cc2)nc1
inactive: inhibition [2] 36% | inhibition [3] 7% | outcome [5] | outcome [6] | outcome [7] | outcome [8]
active: growth inhibition [1] 87% | growth inhibition [4] 100%

Cc1cc(OCC2CCCN(c3ncc(C(=O)NC4CC4)cc3Cl)C2)ccc1F (stereo not given)
active: growth inhibition [1] 68% | growth inhibition [4] 88%
inactive: inhibition [2] 3% | inhibition [3] -1% | outcome [5] | outcome [6] | outcome [7] | outcome [8]

CC1CCCCC1N(C)C1CCN(CCCNC(=O)C=Cc2ccc(Cl)cc2Cl)CC1 (stereo not given)
active: growth inhibition [1] 59% | inhibition [2] 53% | growth inhibition [4] 101%
inactive: inhibition [3] 4% | outcome [5] | outcome [6] | outcome [7] | outcome [8]

Cc1cc(Cl)c(Cl)cc1NC(=O)Nc1cccc(C(F)(F)F)c1
inactive: inhibition [2] 1% | inhibition [3] -1% | outcome [5] | outcome [6] | outcome [7] | outcome [8]
active: growth inhibition [1] 99% | growth inhibition [4] 93%

CN(Cc1cccc(O)c1)C1CCN(c2cc(NC(=O)c3cccc(F)c3)ccn2)CC1
active: growth inhibition [4] 98%
inactive: growth inhibition [1] 37% | inhibition [2] -2% | inhibition [3] 0% | outcome [5] | outcome [6] | outcome [7] | outcome [8]

CCN(CC)CCCC(C)Nc1c(-c2ccc(OC)cc2)cnc2ccccc12 (stereo not given)
inactive: growth inhibition [1] 38% | inhibition [2] 3% | inhibition [3] -6% | outcome [5] | outcome [6] | outcome [7] | outcome [8]
active: growth inhibition [4] 93%

Cc1nc(-c2ccc(-c3ccc(C(=O)Nc4ccc(Cl)c(N5CCN(C)CC5)c4)cc3)c(C)c2)no1
inactive: growth inhibition [1] 47% | inhibition [2] 23% | inhibition [3] 4% | outcome [5] | outcome [6] | outcome [7] | outcome [8]
active: growth inhibition [4] 101%

Cc1ccnc2nc(C(=O)Nc3cc(Cl)ccc3N3CCOCC3)nn12
inactive: inhibition [2] -4% | inhibition [3] -1% | outcome [5] | outcome [6] | outcome [7] | outcome [8]
active: growth inhibition [1] 63% | growth inhibition [4] 84%

CN1CC[C@@H](Oc2cc(NC(=O)Nc3ccccc3Br)ccc2Cl)C1
inactive: growth inhibition [1] 6% | inhibition [2] 26% | inhibition [3] 0% | outcome [5] | outcome [6] | outcome [7] | outcome [8]
active: growth inhibition [4] 100%

CC(C)C[C@H](NC(=O)c1ccc(OCCN2CCOCC2)cc1)C(=O)N[C@H](/C=N/N(C)C(=O)c1ccccc1)CCc1ccccc1
active: growth inhibition [1] 72% | growth inhibition [4] 91%
inactive: inhibition [2] 8% | inhibition [3] 1% | outcome [5] | outcome [6] | outcome [7] | outcome [8]

CC(C)[C@H](NC(=O)c1ccc(O)c(-c2ccc(Cl)c(Cl)c2)c1)C(=O)NCCN1CCCCC1
active: growth inhibition [1] 98% | growth inhibition [4] 99%
inactive: inhibition [2] -6% | inhibition [3] -4% | outcome [5] | outcome [6] | outcome [7] | outcome [8]

CCN1CCC(NCc2ccc(-c3ccc(Cl)s3)cc2)CC1
active: growth inhibition [4] 96%
inactive: growth inhibition [1] 23% | inhibition [2] 42% | inhibition [3] -4% | outcome [5] | outcome [6] | outcome [7] | outcome [8]

CC1CCc2c(C(=O)Nc3c(F)cc(F)cc3Br)csc2C1 (stereo not given)
inactive: inhibition [2] -1% | inhibition [3] 3% | outcome [5] | outcome [6] | outcome [7] | outcome [8]
active: growth inhibition [1] 59% | growth inhibition [4] 96%

N#Cc1c(N2CCN(c3ccc(F)cc3)CC2)nc(N)c2c(N)nc3c(c12)CC(=O)N3C1CC1
active: growth inhibition [1] 82% | growth inhibition [4] 95%
inactive: inhibition [2] 2% | inhibition [3] -8% | outcome [5] | outcome [6] | outcome [7] | outcome [8]
